# Compound activity from PubChem.
# DAX1 inh-1 – DAX1 (NR0B1) inhibitors on StAR promoter, primary screen, cell-based, luminescence, SF-1 (NR5A1), full-length DAX-1; HEK293T StAR-luciferase reporter, SF-1/DAX-1 repression relief; AID 652010, 2013; hit rate 1.1% among 370,000; inhibition, % at 6.8 µM;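 active means inhibition above the mean over all tested compounds plus 3 SD, cut at about 3.6% in these data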;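 further: 0% = DAX-1 cells with DMSO and 100% = cells lacking DAX-1 with DMSO; higher inhibition means more luminescence from relief of DAX-1 repression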
# DAX1 inh-2 – DAX1 (NR0B1) inhibitors, primary screen, cell-based, HEK293, Gal4-DAX1, luciferase luminescence. hit rate 0.99% among 340,000. HEK293 Gal4-DAX1 luciferase reporter. inhibition, % at 6.75 µM;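 active means inhibition above the mean over all tested compounds plus 3 SD, cut at about 4.2% in these data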;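 further: 0% = DAX1-transfected cells with DMSO and 100% = empty-vector control cells with DMSO; inhibition shows as a rise in luminescence from relieved DAX1 repression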
# hgDAF12 agonist – H. glycines DAF-12 receptor agonists, primary screen, cell-based, luminescence, HEK293, GAL4 fusion, UAS-luciferase. hit rate 1.8% among 370,000. activation, % at 6.8 µM. HEK293 GAL4-hgDAF12 UAS-luciferase reporter, agonist luminescence; normalized to butyrate control;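 active means activation above a cutoff set at the mean of all screened compounds plus 3 SD, cut at about 10% in these data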;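 further: 0% = DMSO wells and 100% = sodium butyrate wells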
# hcDAF-12 act – H. contortus DAF-12 nuclear receptor activators, primary screen, cell-based, luminescence, HEK293, lit1-tk-luc reporter; HEK293 hcDAF-12 lit1-tk-luc reporter; 0% DMSO, 100% Δ7-dafachronic acid; activation, % at 6.8 µM; hit rate 1.4% among 370,000;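 active means activation above the mean of all tested compounds plus 3 SD, cut at about 5.5% in these data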;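 further: 100% = response to 3 µM Δ7-dafachronic acid high control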
# ssDAF12 agonist – S. stercoralis DAF-12 nuclear receptor activators, primary screen, cell-based, luminescence, HEK293, GRIP1 co-expression, lit1-tk-luc | Nuclear hormone receptor DAF-12 (Strongyloides stercoralis) | hit rate 1% among 370,000 | activation, % at 6.8 µM | HEK293 ssDAF-12/GRIP1 lit1-tk-luc reporter; % of 3 µM dafachronic acid response;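 active means activation above the mean over all tested compounds plus 3 SD, cut at about 0.9% in these data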;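 further: 0% = DMSO-only wells and 100% = 3 µM delta7-dafachronic acid wells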
# DAX1 conf – DAX1 (NR0B1) inhibitors relieving SF-1 repression, confirmation, cell-based, luminescence, HEK293T, full-length DAX-1, SF-1 activated StAR promoter. shares compounds with DAX1 inh-1. HEK293T StAR-promoter luciferase reporter, SF-1/DAX-1 repression. inhibition, % at 6.8 µM. hit rate 87% among 2,400. AID 652134, 2013;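 active means inhibition above the average of every tested compound plus 3 SD, cut at about 3.8% in these data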;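 further: 0% = DAX-1 cells with DMSO and 100% = no DAX-1 control cells with DMSO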
# Target sequence (P51843 whole entry, looked up): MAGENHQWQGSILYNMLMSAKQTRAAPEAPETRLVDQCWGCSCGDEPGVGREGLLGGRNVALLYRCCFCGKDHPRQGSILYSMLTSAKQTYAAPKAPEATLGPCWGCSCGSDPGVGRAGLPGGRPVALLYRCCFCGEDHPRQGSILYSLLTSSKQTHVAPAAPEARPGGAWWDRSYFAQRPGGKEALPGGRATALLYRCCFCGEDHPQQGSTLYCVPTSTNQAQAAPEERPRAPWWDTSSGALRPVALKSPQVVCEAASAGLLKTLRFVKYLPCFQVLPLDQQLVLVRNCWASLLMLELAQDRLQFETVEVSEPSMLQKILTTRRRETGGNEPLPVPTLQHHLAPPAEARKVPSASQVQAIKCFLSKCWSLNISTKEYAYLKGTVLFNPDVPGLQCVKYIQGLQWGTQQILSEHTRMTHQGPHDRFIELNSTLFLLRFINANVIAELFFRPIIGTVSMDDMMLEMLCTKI
# SF1 mutant ctr – StAR reporter signal changes without DAX1, counter-screen for DAX1 inhibitor project, cell-based, luminescence, AF-2 mutant SF-1, transactivation. shares compounds with DAX1 inh-1. HEK293 StAR-luciferase, SF-1 AF2 mutant. inhibition, % at 6.8 µM. hit rate 78% among 2,400;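 active means inhibition above the mean of all tested compounds plus 3 SD, cut at about 3% in these data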;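 further: 0% = DAX-1 transfected cells with DMSO and 100% = cells without DAX-1 with DMSO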
# LXR ag – LXR agonists, Gal4 luciferase reporter, confirmation, counter-screen for hcDAF-12 agonist project, cell-based, luminescence, HEK293, H. contortus campaign; HEK293 Gal4-LXR tk-luc reporter, 24 h; normalized: DMSO 0%, positive control 100%; 3,400 tested, under 10 active; activation, % at 6.8 µM; shares compounds with hcDAF-12 act;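 active means mean percent activation of the reporter above a cutoff set as the average over tested compounds plus their standard deviation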
# hcDAF12 conf – H. contortus DAF-12 receptor agonists, confirmation, cell-based, luminescence, HEK293, lit1-tk-luc, triplicate; HEK293 hcDAF-12 lit1-tk-luc reporter; % of Δ7-dafachronic acid response; hit rate 61% among 3,400; shares compounds with hcDAF-12 act; activation, % at 6.8 µM;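 active means mean activation across triplicate tests above the threshold derived from the earlier primary screen, cut at about 5.5% in these data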;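 further: 0% = DMSO only wells and 100% = 3 µM Δ7-dafachronic acid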
# hgDAF12 ag – H. glycines DAF-12 receptor agonists, confirmation, cell-based, luminescence, HEK293, GAL4-LBD fusion. shares compounds with hgDAF12 agonist. HEK293 GAL4-hgDAF12 luciferase reporter, agonist mode; percent of butyrate response. activation, % at 6.8 µM. hit rate 80% among 3,300. AID 743050, 2013;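 active means mean activation over triplicate wells above the hit cutoff derived from the earlier primary screen, cut at about 11% in these data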;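 further: 0% = DMSO low control and 100% = 2 mM sodium butyrate high control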
# LXR ag 2 – LXR agonists, Gal4 luciferase reporter, confirmation, counter-screen for hgDAF-12 agonist project, cell-based, luminescence, HEK293, H. glycines campaign | shares compounds with hgDAF12 agonist | 24 h | activation, % at 6.8 µM | 3,300 tested, under 10 active | AID 743051, 2013;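 active means mean activation of the triplicate above a set limit carried over from the primary screen, none filed active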
# Starred values were filed as active, the others as inactive; / = not tested or not shown. Rows were chosen to be rich in hits. Some 4.1% of all compounds tested hit in one or more screens of this group.
SMILES,DAX1 inh-1,DAX1 inh-2,hgDAF12 agonist,hcDAF-12 act,ssDAF12 agonist,DAX1 conf,SF1 mutant ctr,LXR ag,hcDAF12 conf,hgDAF12 ag,LXR ag 2
O=C(NCCc1c[nH]c2ccccc12)OCc1cn(Cc2cc(F)ccc2F)nn1,-1,/,-3,1,-1,/,/,/,/,/,/
Oc1ccc(Nc2nc(-c3cccs3)cs2)cc1,0,2,-1,-2,-1,/,/,/,/,/,/
O=C1C(=Cc2ccc(F)cc2)CCc2ccccc21,9.5*,/,22*,7.9*,1,7.4*,3.3*,2,5,17*,1
O=S(=O)(Nc1ccc(C(O)(C(F)(F)F)C(F)(F)F)cc1)c1cccs1,/,/,-2,1,-1,/,/,/,/,/,/
COc1ccc(OC)c(-c2nnc(SCC(=O)NC3CCCCC3)o2)c1,-1,1,2,-2,-1,/,/,/,/,/,/
CC1(CCc2ccccc2)NC(=O)N(CC(=O)O)C1=O (stereo unspecified),1,3,0,0,-1,/,/,/,/,/,/
Cc1nc2cc(NC(=O)Nc3ccccc3Cl)ccc2n1C,12*,-2,15*,7.1*,0,19*,8.4*,2,7.8*,20*,1
CNC(=O)Nc1ccc2nc(C)sc2c1,0,0,2,3,-1,/,/,/,/,/,/
COc1ccc(CN2C(=O)CN(S(C)(=O)=O)CC2(C)c2nnnn2C2CCCCC2)cc1 (stereo unspecified),-1,/,0,0,-1,/,/,/,/,/,/
O=C1CSc2ccc(C(=O)N3CCCC(C(=O)N4CCOCC4)C3)cc2N1 (stereo unspecified),1,/,2,1,-2,/,/,/,/,/,/
Cc1ccc2c(c1)C(=O)CC(c1ccccc1)S2 (stereo unspecified),19*,3,20*,7.7*,1.5*,13*,7.4*,2,6.5*,19*,1
Cc1nnc(SCC(=O)Nc2nsc(-c3ccc(C(C)(C)C)cc3)n2)s1,7.3*,4.4*,27*,7.3*,1,11*,6.0*,1,6.9*,19*,1
COc1ccc(C2=NN3C(C2)c2ccccc2OC32C(=O)N(C)c3ccccc32)cc1 (stereo unspecified),6.6*,3,17*,12*,2.4*,4.0*,4.8*,0,2,22*,1
NC(=O)c1ccsc1NC(=O)c1coc2ccccc2c1=O,4.7*,1,14*,1,0,12*,3.7*,/,/,19*,1
CC(=O)OCC(=O)Nc1ccc(N=Nc2ccccc2)cc1,4.8*,0,17*,4,1,10*,6.0*,/,/,14*,1
COC(=O)[C@H]1C[C@]2(C/C=C(\C)CCC=C(C)C)c3ccccc3N[C@H]2N1,/,/,2,2,0,/,/,/,/,/,/
Cc1ccc(OCc2nc(-c3ccccn3)no2)cc1,5.1*,0,18*,8.9*,0.9*,16*,7.2*,1,3,15*,1
C#CCNC(=O)C[C@H]1C[C@@]2(C(=O)OC)C(=C[C@H](COCc3ccccc3)O[C@@H]2C)N(Cc2ccco2)C1=O,-1,/,3,1,-1,/,/,/,/,/,/
COc1ccc(C2CC(c3ccc4ccccc4c3)=NN2C(=O)COC(=O)C2CCC(=O)N2)cc1 (stereo unspecified),6.7*,2,15*,10*,1.2*,15*,6.5*,1,6.0*,19*,1
CCc1ccc(-c2cc(N)n(-c3ccccc3)n2)cc1,7.3*,5.5*,17*,5,1,12*,7.2*,/,/,18*,1
Cn1ccc(C(=O)Nc2ccc(Br)cc2Br)n1,4.9*,3,20*,7.7*,1,11*,6.6*,1,3,13*,1
O=C(Nc1ccc2c(c1)OCCO2)c1cc2ccccc2o1,5.7*,0,20*,12*,1.0*,20*,8.3*,2,8.1*,17*,1
COc1ccc(-c2ccc3ccccc3n2)cc1,12*,-1,24*,9.6*,1,20*,8.7*,2,11*,17*,1
CCCC1CCC2(CC1)CCC2OC(=S)Nc1ccccc1C(F)(F)F (stereo unspecified),/,/,3,-1,-1,/,/,/,/,/,/
O=C1C(=Cc2ccc(Cl)cc2)CCc2ccccc21,7.4*,/,15*,3,-1,7.4*,3.3*,/,/,3,1
COC(=O)[C@]12C[C@H](CC(=O)NCCc3ccccc3OC)C(=O)N(CCC3=CCCCC3)C1=C[C@H](C(C)(C)C)O[C@@H]2C,-1,/,-1,2,-1,/,/,/,/,/,/
Cc1ccccc1NC(=O)n1ncc2cc(Cl)ccc21,0,-1,0,-2,-1,/,/,/,/,/,/
NC(=O)c1ccccc1N/C=C/C(=O)c1ccccc1,5.8*,2,13*,5,0,12*,5.4*,/,/,16*,1
